The assay concerns Vero E6 infected with SARS-CoV-2. Nature of the assay: inhibition of SARS-CoV-2 cytopathic effect; higher = more antiviral protection, active = above 15. The settings on record: 48 h.

Unmarked numbers belong to inactive results.

From the supplement of paper PMC13380429 come the findings set out here.

In the case of `CN1[C@@H]2CC[C@H]1C[C@@H](OC(=O)c1cc(Cl)cc(Cl)c1)C2` [bemesetron], the “inhibition of SARS-CoV-2 cytopathic effect” value (“inhibition” for short) (1 nM) was -0.2%; the “inhibition” value (8.33 nM) is 0.56%; the “inhibition” value (100 nM) is 0.85%; the “inhibition” value (833.33 nM) is 0.1%; the “inhibition” value (10000 nM) is 2.26%.

As to `CN(C)C(=O)C(=O)c1cn(C)c2cc(Cl)c(C(=O)N3CCC(Cc4ccc(F)cc4)CC3)cc12`, the “inhibition” value (1 nM) is 2.15%; the “inhibition” value (8.33 nM) is -1.11%; the “inhibition” value (100 nM) is -2.84%; the “inhibition” value (833.33 nM) was -2.05%; the “inhibition” value (10000 nM) was 6.33%.

Turning to `Cc1[nH]c2ccccc2c1CCNC(=O)c1cccs1`, the “inhibition” value is, setting by setting: (1 nM) -3.95%; (8.33 nM) -2.61%; (100 nM) -2.69%; (833.33 nM) 1.32%; (10000 nM) 16% (active).

Consider `CN1[C@@H]2CC[C@H]1C[C@@H](OC(c1ccccc1)c1ccccc1)C2` [benztropine-mesylate], for which the “inhibition” value by setting is: (1 nM) 1.74%; (8.33 nM) -0.55%; (100 nM) 1.26%; (833.33 nM) -8.96%; (10000 nM) -7.74%.

Take `CC(C)(O)C(=O)Nc1ccc([N+](=O)[O-])c(C(F)(F)F)c1` [2-hydroxyflutamide]: the “inhibition” value was 0.48% (1 nM); 0.38% (8.33 nM); -0.65% (100 nM); -2.57% (833.33 nM); -4.93% (10000 nM).

Regarding `O=C(O)COc1cccc(CN(Cc2ccc(-n3cccn3)cc2)S(=O)(=O)c2cccnc2)c1` [taprenepag], the “inhibition” value by setting is: (1 nM) 0.31%; (8.33 nM) -1.59%; (100 nM) -0.6%; (833.33 nM) -0.14%; (10000 nM) 0.98%.

As for `CC(C)(C(=O)NCC(F)(F)C(F)(F)F)C(=O)N[C@@H]1C(=O)Nc2ccccc2-c2ccccc21`, the “inhibition” value is, setting by setting: (1 nM) -4.06%; (8.33 nM) -4.36%; (100 nM) -4.95%; (833.33 nM) -5.35%; (10000 nM) -3.87%.
